This passage reports activity change, negative = inhibition results from PubChem BioAssay AID1259415 (National Center for Advancing Translational Sciences (NCATS), 2018).

Structures are written as SMILES. Among all 410,000 compounds or so, about 18,000 (4.4%) were called active. Roughly 7% stayed inconclusive and do not appear here. What follows is part of a selection rich in actives, with near analogues and random picks from the rest. Values without a mark were called inactive. Rule as the data show it: active = activity change below about -60%; inconclusive = no clear call, values can overlap the other calls; inactive = above about -39%.
% is scaled to controls: 0 for no effect and ±100 for the full control effect.

The assay in a line: qHTS Assay for inhibitors of the human cytomegalovirus (HCMV). Conditions: HFF cells, HCMV-luciferase reporter, 72 h; at 57.5 µM; hits give low values. An outline of the steps: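 Human foreskin fibroblasts infected with luciferase-reporter HCMV at MOI 1 PFU/cell, compounds at two doses. Luciferase measured 72 h post infection; normalized to buffer-only basal and Salinomycin (10uM) controls.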
For the compound `CCc1ccc(S(=O)(=O)c2nnn3c2nc(N2CCN(CC)CC2)c2sccc23)cc1`, the activity change, negative = inhibition was 9.37%.

On to `Cc1ccc2nc(NC(=O)c3nc(SCc4ccccc4F)ncc3Cl)sc2c1`, for which the activity change, negative = inhibition was 16.7%.

`Cc1ccc(CN2COc3cc(C)c4c(oc(=O)c5ccccc54)c3C2)cc1`: the activity change, negative = inhibition was 8.87%.

Regarding `COc1ccc(S(=O)(=O)N2CCCCC2c2cc(C(=O)NCc3ccc(F)cc3)no2)cc1` (stereo unspecified), the activity change, negative = inhibition was -15%.

In the case of `CC(=O)Nc1cc(C(=O)NCc2ccc(F)cc2Cl)ccc1Sc1ccc(Cl)cc1`, the activity change, negative = inhibition was 5.5%.

On to `COC(=O)c1c(NC(=O)c2ccc(Cl)c(Cl)c2)sc2c1CCCC2`, for which the activity change, negative = inhibition is 15%.

`COc1ccc(NC(=O)N2CCCn3nc(C)cc32)cc1OC`: the activity change, negative = inhibition was 9.12%.

`Cc1c(C#N)c(NC(=O)c2ccccc2)n(Cc2ccccc2)c1C`: the activity change, negative = inhibition is -33.4%.

As for `CC(=O)Nc1ccc(NC(=O)C2CCCN(S(=O)(=O)c3ccc4c(c3)CCCC(=O)N4)C2)cc1` (stereo unspecified), the activity change, negative = inhibition was 20.2%.

Consider `Cc1ccc(CCC(=O)Nc2ncc(Cc3cc(Cl)ccc3Cl)s2)o1`, for which the activity change, negative = inhibition is -89.7% (active).

Turning to `O=C1NC(=Nc2ccc(Cl)cc2)SC1Cc1cccc(Cl)c1Cl` (stereo unspecified), the activity change, negative = inhibition is -64.5% (active).

With `CCN1N=C(c2ccccc2)CCC1=O`, the activity change, negative = inhibition is -24.2%.

Regarding `CC(C)=N/N=C1/NC(=O)C(Cc2ccccc2)S1` (stereo unspecified), the activity change, negative = inhibition was 29.3%.

For the compound `COc1ccc(/C=C/C(=O)Nc2ccc(C)cc2)cc1S(=O)(=O)N1CCOCC1`, the activity change, negative = inhibition is -73.1% (active).

Take `C[C@H]1CN([C@@H](C)CO)C(=O)CCCn2cc(nn2)CO[C@@H]1CN(C)S(=O)(=O)c1ccccc1C#N`: the activity change, negative = inhibition is -5.79%.

Turning to `COc1cc2c(cc1OC)C(/C=C/c1ccco1)=NCC2`, the activity change, negative = inhibition was -61.3% (active).

Regarding `COc1cccc(NC(=O)N(Cc2cn(C)c3ccccc23)C2CCCCCC2)c1`, the activity change, negative = inhibition is -105% (active).

On to `COCCNC(=S)N(CCc1c(C)[nH]c2ccc(C)cc12)Cc1cccnc1`, for which the activity change, negative = inhibition was 5.87%.

For the compound `O=C(CCc1ccccc1)NCc1ccc2c(c1)CCN2C(=O)c1ccccc1`, the activity change, negative = inhibition was -7.19%.

As for `N#Cc1ccc(C(c2nnnn2CCc2ccccc2)N2CCCCCC2)cc1` (stereo unspecified), the activity change, negative = inhibition was -31.2%.

Take `CNC(=O)c1ccc(-c2nc(CN3CCc4ccccc43)c(C)o2)cc1`: the activity change, negative = inhibition is 18.4%.

Regarding `CCOC(=O)CSC1=C(C#N)C(c2sccc2C)CC(=O)N1` (stereo unspecified), the activity change, negative = inhibition is -85.4% (active).

For `COc1ccccc1NS(=O)(=O)c1ccc(C)c(C(=O)NCC(c2ccco2)N(C)C)c1` (stereo unspecified), the activity change, negative = inhibition was -6.15%.

For the compound `CCc1ccc(Nc2nn3c(=O)c4cc5c(cc4nc3s2)OCO5)cc1`, the activity change, negative = inhibition was 9.55%.

Turning to `CCOC(=O)[C@H]1[C@H]2COc3ccc(Br)cc3[C@@H]2N2C(=O)CN(C)C(=O)[C@@]12C`, the activity change, negative = inhibition was 4.78%.

In the case of `CCOc1ccc(-c2cc3nc(C4CCN(C(=O)OC(C)(C)C)CC4)c(C(=O)Nc4ccc(C(=O)OC)cc4)cn3n2)cc1`, the activity change, negative = inhibition was 24.4%.

As to `O=C(CCCCn1c(=O)c2ccccc2n(CC(=O)Nc2cccc(C(F)(F)F)c2)c1=O)NCc1ccc2c(c1)OCO2`, the activity change, negative = inhibition was -22.6%.

As for `Cc1ccc(OCC(=O)Nc2ccc(Cl)c(-c3nc4ccccc4[nH]3)c2)cc1C`, the activity change, negative = inhibition is -26.2%.

For the compound `COC(=O)c1ccc(NC(=O)c2ccccc2NS(=O)(=O)c2ccccc2)cc1`, the activity change, negative = inhibition is -105% (active).

Take `O=C(Nc1ccccc1C(=O)N1CCOCC1)c1ccc(Cl)cc1`: the activity change, negative = inhibition is 8.32%.

On to `C=Cn1cc[n+](CC(=O)c2ccc(OC)c(OC)c2)c1`, for which the activity change, negative = inhibition was -10.4%.

With `N#CCc1ccc(NC(=O)c2ccccc2C(=O)Nc2ccc(CC#N)cc2)cc1`, the activity change, negative = inhibition is -72.2% (active).

For the compound `Cc1ccc(Cl)cc1NC(=O)Cc1ccc(-n2c(C)nc3cccnc32)cc1`, the activity change, negative = inhibition is 0%.

For `Cn1c(=O)c2c(nc(SCC(=O)Nc3ccc(F)cc3)n2Cc2ccc(Cl)cc2)n(C)c1=O`, the activity change, negative = inhibition is -3.29%.

`O=C(NCCc1ccc(Cl)cc1)c1ccc2c(c1)N(Cc1ccc(F)cc1)C(=O)CS2`: the activity change, negative = inhibition is 2.62%.

For the compound `Cc1cc(C)cc(NC(=O)CSc2oc(-c3ccccc3)nc2S(=O)(=O)c2ccc(Cl)cc2)c1`, the activity change, negative = inhibition is -2.05%.

`CC1(C)C(=O)CCC2(C)C1=CCC1C2C(=O)CC2(C)C1CCC2(O)C(=O)CO` (stereo unspecified): the activity change, negative = inhibition is -4.43%.

Take `CC1CCN(C(=O)Cn2c(=O)n(-c3ccc(Cl)cc3)c(=O)c3c4c(sc32)CCC4)CC1`: the activity change, negative = inhibition was 3.05%.

On to `CCn1cc(C(=O)N2CCN(c3cc(C)ccc3C)CC2)c(=O)c2cc(S(=O)(=O)N(C)C3CCCCC3)ccc21`, for which the activity change, negative = inhibition is 10.1%.

`CC[C@]1(O)C[C@@H]2CN(CCc3c([nH]c4ccccc34)[C@@](C(=O)OC)(c3cc4c(cc3OC)N(C)[C@H]3[C@@](O)(C(=O)OC)[C@H](OC(C)=O)[C@]5(CC)C=CCN6CC[C@]43[C@@H]65)C2)C1`: the activity change, negative = inhibition was -99.7% (active).

Regarding `Cc1ccccc1CNC(=O)CCc1cn(Cc2ccccc2C)c2ccccc12`, the activity change, negative = inhibition is -37.2%.

Regarding `COc1cc(C(=O)N2CCN(C(=O)COc3cccc(C)c3)CC2)cc(OC)c1OC`, the activity change, negative = inhibition is 28.1%.

Regarding `CCOC(=O)Nc1ccc2c(c1)N(C(=O)CCN1CCN(CCO)CC1)c1ccccc1CC2`, the activity change, negative = inhibition was -20.5%.

Regarding `O=C(Oc1ccc(-c2nnco2)cc1)c1ccc(F)c(S(=O)(=O)N2CCOCC2)c1`, the activity change, negative = inhibition was 34.8%.

As to `CCC(=O)N1N=C(c2ccc(OC)cc2)CC1c1cn(-c2ccccc2)nc1-c1cccs1` (stereo unspecified), the activity change, negative = inhibition was -16.7%.

For the compound `N#Cc1cc([N+](=O)[O-])ccc1NCC1CCCO1` (stereo unspecified), the activity change, negative = inhibition was 11.1%.

In the case of `O=C(CCC1N=C2c3ccccc3N=C(SCc3ccccc3F)N2C1=O)NCCc1ccccc1` (stereo unspecified), the activity change, negative = inhibition was -29%.

With `O=S(=O)(c1cccc2nonc12)N1CCN(c2cccc(Cl)c2)CC1`, the activity change, negative = inhibition was -25.7%.

Regarding `COc1ccc(C)cc1N(CC(=O)N1CCC(C)CC1)S(=O)(=O)c1ccc(C)cc1`, the activity change, negative = inhibition was -13.7%.

Consider `Cc1ccc(CN2CCC(CNC(=O)c3cnn(-c4ccccc4Cl)c3C3CCN(C(=O)OC(C)(C)C)CC3)CC2)cc1`, for which the activity change, negative = inhibition was -65.8% (active).

For the compound `CCOC(=O)C(CCOc1cccc(CC)c1)C(=O)OCC`, the activity change, negative = inhibition was -23.8%.

For `Cc1ccc(C)c(N2CCN(c3ccc4cc(S(=O)(=O)N5CCC(C)CC5)ccc4n3)CC2)c1`, the activity change, negative = inhibition was 19%.

As to `COC(=O)C1CCN(C(=O)c2ccc3oc(Cc4ccc(Cl)cc4)nc3c2)CC1`, the activity change, negative = inhibition is 8.67%.

On to `Cc1cc(C)cc(OCC(=O)Nc2nc(-c3ccc(F)cc3)ns2)c1`, for which the activity change, negative = inhibition was 150%.

For `O=C(Nc1ccc(F)cc1F)c1ccc2c(=O)n3c(nc2c1)CCCCC3`, the activity change, negative = inhibition is 61.7%.

Regarding `Cn1cc([N+](=O)[O-])c(C(=O)Nc2ccc3c(c2)OCCO3)n1`, the activity change, negative = inhibition is -91% (active).
